Assay [1] is described as follows: Cellular viability qHTS for adrenocortical cancer (ACC) cell line SW-13 (AID 1963989). Further: nearly all actives have a fitted effect of over 65% in size.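 On activity (max response): cells grown in serum-free medium with ITS supplement; on the % scale 0 is the no-effect control and ±100 the full control effect.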 As to conditions: SW-13 ACC cells viability, CellTiter-Glo, 48 h; activity (max response): hits give low values. The method in brief: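 SW-13 cells in ITS-supplemented serum-free DMEM were plated overnight, then exposed for 48 h at 37C to compound titrations (up to 46 uM final). Viability was read by CellTiter-Glo luminescence; four-parameter logistic fits gave IC50 and efficacy.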
On the technique in general: Quantitative high-throughput screening tests each substance at several concentrations.

A short description of assay [2]: Cellular viability qHTS for adrenocortical cancer (ACC) cell line NCI-H295R (AID 1963990). Further: nearly all actives have a fitted effect of over 60% in size. In a few lines:
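Luminescent ATP read-out (CellTiter-Glo, 20 min RT) after 48 h drug exposure of NCI-H295R cells; a titration up to 46 uM final. Data normalized to doxorubicin (100% inhibition) and DMSO (0%); 4-parameter fit gives IC50, max response.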

Values joined by “and” are separate entries in the source; they are usually repeats but may differ in a detail not shown here. Equal values may be shown once. Results filed as inconclusive are left out. A number with no mark means an inactive call. Active and inactive are the calls of the source. The call rests on the fitted dose curve; in most records, active means well fitted cell-killing curve with a large enough effect; inconclusive means small, poorly fitted or top-dose-only effect; inactive means flat fitted curve, though single readings scatter.

Consider 35 compounds from PubChem BioAssay (NCATS).
Potency means the concentration at half of the fitted maximal effect.

In the case of `Nc1ccc(S(=O)(=O)Nc2ccccc2)cc1`, the activity (max response) in assay [1] is 5.64%. Further, the Potency entry in assay [2] is “inactive”.
For `CC(C)NC(=O)N1CC[C@H](N=C2Nc3cc(F)ccc3N(CC(F)F)c3ccc(Cl)cc32)C1` the same measures were -16% and “inactive”.
The matching figures for `c1ccc(-c2nc[nH]c2-c2ccccc2)cc1`: -22.8% and “inactive”.
With `O=C(NNc1ccccc1)c1ccncc1`, the activity (max response) in assay [1] is 1.69%. In assay [2], the Potency result is “inactive”.
As to `O=C(O)c1ccc(O)c2ncccc12`, in assay [1], the activity (max response) was -6.62%. Moreover, the Potency entry in assay [2] is “inactive”.
For `O=c1[nH]nc2c3c(cccc13)NC(CN1Cc3ccccc3C1)=N2` the same measures were -23.2% and “inactive”.
For `Cc1cccc(Nc2ccccc2C(=O)O)c1C` the same measures were 8.3% and “inactive”.
`Cc1cc(O)cc(C)c1Cl`: the activity (max response) in assay [1] is 6.52%. Further, the Potency result in assay [2] is “inactive”.
For `C[C@H](Nc1nc(N[C@H](C)C(F)(F)F)nc(-c2cccc(Cl)n2)n1)C(F)(F)F` the same measures were -11.6% and “inactive”.
The matching figures for `CCN1C(=O)c2ccccc2C1Nc1ccc(OCCN2CCCCC2)cc1` (stereo not given): 0.694% and “inactive”.
The matching figures for `Cc1ccc(O)c2ncccc12`: 11.9% and 20.6 µM (active).
With `C#CCN(C)CCCOc1ccc(Cl)cc1Cl`, in assay [1], the activity (max response) was -17.3%. Moreover, the Potency in assay [2] was 18.4 µM (active).
Turning to `CCS(=O)(=O)N1CCC(C(C)n2c(C)c(C(=O)NCc3c(OC)cc(C)[nH]c3=O)c3ccccc32)CC1` (stereo not given), the activity (max response) in assay [1] was -8.74%. In addition, the Potency result in assay [2] is “inactive”.
Regarding `COc1ccc(C(=O)N2CCN(C(=O)/C=C/c3ccc(Br)cc3)CC2)cc1`, the activity (max response) in assay [1] is -12.8%. Also, in assay [2], the Potency result is “inactive”.
In the case of `CC(C)C[C@@H]1[C@H](c2ccccc2)OC(=O)N1CCCN1CCCCCC1`, the activity (max response) in assay [1] was -14.7%. In assay [2], the Potency result was “inactive”.
For `CN(C)N(C)C(=O)[C@@]1(Cc2ccccc2)CCCN(C(=O)[C@@H](Cc2c[nH]c3ccccc23)NC(=O)C(C)(C)N)C1` the same measures were -15.4% and “inactive”.
For `CO[C@H]1C=CO[C@@]2(C)Oc3c(C)c(O)c4c(O)c(c(/C=N/N5CCN(C)CC5)c(O)c4c3C2=O)NC(=O)/C(C)=C\C=C[C@H](C)[C@H](O)[C@@H](C)[C@@H](O)[C@@H](C)[C@H](OC(C)=O)[C@@H]1C` the same measures were -17.1% and “inactive”.
On to `CC#Cc1cncc(-c2ccc3c(c2)[C@@]2(N=C(C)C(N)=N2)C2(CCC(OC)CC2)C3)c1` (stereo not given in full), for which, in assay [1], the activity (max response) was -4.31%. Moreover, the Potency result in assay [2] was “inactive”.
The matching figures for `O=C(O)P(=O)(O)O`: 10.2% and “inactive”.
With `CC(=O)Oc1ccc(C(c2ccc(OC(C)=O)cc2)c2ccccn2)cc1`, in assay [1], the activity (max response) was -17.9%. Besides, the Potency result in assay [2] is “inactive”.
As to `CCCCCCn1c(=O)c2c(ncn2C)n(C)c1=O`, the activity (max response) in assay [1] was 14%. The Potency entry in assay [2] is “inactive”.
With `CC[N+](C)(CC)CCOC(=O)C(O)(c1ccccc1)C1CCCCC1` (stereo not given), the activity (max response) in assay [1] was 7.72%. The Potency result in assay [2] is “inactive”.
As for `Cc1ccc(O)cc1`, the activity (max response) in assay [1] was 11.5%. The Potency entry in assay [2] is “inactive”.
The matching figures for `CN1C(=O)N[C@@H](Cc2c[nH]c3c(Cl)cccc23)C1=O`: -3.59% and “inactive”.
For `CCC(CC)C(c1ccc(Nc2nc3ccccc3s2)cc1)n1cncn1` (stereo not given), the Potency in assay [1] was 22.4 µM (active); in assay [2], 17.8 µM (active).
As for `COCCOC(=O)C1=C(C)NC(C)=C(C(=O)OC(C)C)C1c1cccc([N+](=O)[O-])c1` (stereo not given), the activity (max response) in assay [1] was 7.46%. For the same compound, the Potency entry in assay [2] was “inactive”.
The matching figures for `CCNC(=O)[C@H]1O[C@@H](n2cnc3c(N)nc(NCCc4ccc(CCC(=O)O)cc4)nc32)[C@H](O)[C@@H]1O`: -2.22% and “inactive”.
For `COc1cccc(-c2c(C)n(Cc3c(F)cccc3C(F)(F)F)c(=O)n(C[C@H](NCCCC(=O)O)c3ccccc3)c2=O)c1F`, the activity (max response) in assay [1] is 3.23% and 7.63%. In assay [2], the Potency result was “inactive”.
On to `CC(C)N(CCCNC(=O)Nc1ccc(C(C)(C)C)cc1)C[C@H]1O[C@@H](n2ccc3c(N)ncnc32)[C@H](O)[C@@H]1O`, for which the activity (max response) in assay [1] was -3.92%. Further, in assay [2], the Potency entry was “inactive”.
The matching figures for `CCS(=O)(=O)c1ccc2oc(-c3ccc4ccccc4c3)nc2c1`: 1.49% and “inactive”.
Take `Cc1c(CN2CCN(C(=O)[C@H](C)O)CC2)sc2c(N3CCOCC3)nc(-c3cnc(N)nc3)nc12`: the Potency was 0.631 µM (active) in assay [1] and 0.398 µM (active) in assay [2].
As to `N=C1S/C(=C\c2ccc(-c3ccc4c(c3)C(=O)NC4=O)o2)C(=O)N1c1ccc(Br)cc1`, in assay [1], the activity (max response) was 2.9%. In assay [2], the Potency result was “inactive”.
For `CC(C)CCOC(=O)c1ccc(N(C)C)cc1` the same measures were 5.28% and “inactive”.
The matching figures for `CCCC(=O)OC[C@@H](OC(=O)CCC)[C@@H](OC(=O)CCC)[C@H](Cn1c2nc(=O)[nH]c(=O)c-2nc2cc(C)c(C)cc21)OC(=O)CCC`: -8.77% and “inactive”.
In the case of `C=CCOc1cc(Cl)ccc1C(=O)NCCN(CC)CC`, the activity (max response) in assay [1] was -0.164%. Besides, the Potency entry in assay [2] was “inactive”.
